What follows are compounds tested on CSF1R. Conditions: concentration: 1 μM, replicates: in singlicate; n = 1.
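Note: KINOMEscan kinase panel screen.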

Compound | %Inh [%]
CCCC(=O)Nc1n[nH]c2ncc(-c3cccc4ccccc34)cc12 [SB-642057] | 26
Nc1nc(N)c2nc(-c3ccccc3)[nH]c2n1 [SKF-12778] | 2
Cl.c1ccc(Cn2cnc3cc(Nc4ncnc5ccccc45)ccc32)cc1 [GW272142] | 4
COc1cccc(-n2cnc3c(N)ncnc32)c1 [SKF-97416] | 7
COC(=O)c1c(-c2ccccc2)c2cc(Br)ccc2c(=O)n1Cc1ccc(S(C)(=O)=O)cc1 | 16
COc1cccc(C2=C(Nc3cccc(C(=O)O)c3)C(=O)NC2=O)c1 [SB-390770] | 0
O=C1NC(=O)C(c2ccccc2)=C1Nc1cccc(O)c1 [SB-390534] | 10
O=c1cc(N2CCOCC2)nc2n(Cc3ccc(F)c(Cl)c3)ccn12 [GSK2297099] | 26
Cc1nnc(-c2ccc3ncn(-c4ccc(S(C)=O)cc4)c3c2)o1 (stereo not shown) | 12
CCc1nc(-c2cccc(C)c2)c(-c2ccncc2)s1 | 0
CCn1c(-c2ccoc2)nc2cnccc21 [SB-733887] | 8
COc1cc2ncn(-c3cc(OCc4ccc(S(C)(=O)=O)cc4)c(C(N)=O)s3)c2cc1OC [GW869979] | 0
COc1ccc(-c2coc3ccc(-c4nnc(SCc5cccc(C#N)c5)o4)cc23)cc1 | 2
Fc1cccc(CSc2nnc(-c3ccc4c(c3)CCO4)o2)c1 | 0
Cc1ccc(Oc2ccc(Nc3ncnc4cc[nH]c34)cc2C)cn1 | 5
COc1ccc(-n2cnc3c(N)ncnc32)cc1 [SKF-97236] | 0
COc1cc(Nc2nccc(N3CCC(NC(=O)C(C)c4ccc(Cl)cc4)C3)n2)cc(OC)c1OC (stereo not shown) [GSK1379757] | 4
Cc1nn2c(=O)cc(N3CCOCC3)nc2n1Cc1cccc(Cl)c1Cl [GSK2342769] | 13
COc1ccc(-c2cc3c(C)nc(N)nc3n([C@H]3CC[C@H](O)CC3)c2=O)cn1 | 0

Compound | %Inh [%]
COc1cc2ncn(-c3cc(OCc4ccncc4)c(C(N)=O)s3)c2cc1OC [GSK336313] | 15
COc1cc(Nc2nccc(N3CCC(NC(=O)C4COc5ccccc5O4)C3)n2)cc(OC)c1OC (stereo not shown) [GSK1379761] | 20
Nc1ncnc2c1ncn2-c1cccc(F)c1 [SKF-97560] | 20
CCC(=O)c1c(-c2ccccc2)c2cc(Cl)ccc2c(=O)n1Cc1cc(C(=O)NC2CC2)n(C)n1 | 9
Nc1n[nH]c2ncc(-c3ccccc3)cc12 [SB-517081] | 47
Cc1nc(N(C)[C@H]2CN(C(=O)CC#N)CC[C@H]2C)c2cc[nH]c2n1 | 13
CC(C)(C)c1ccc(C(=O)Nc2cn3cc(-c4ccccc4)ccc3n2)cc1 | 0
FC(F)(F)c1ccc(-c2ncn(CCCN3CCOCC3)c2-c2ccncc2)cc1 [SB-217780] | 25
O=C(Nc1n[nH]c2nc(-c3ccccc3)c(Cl)cc12)C1CC1 [SB-734909] | 28
COc1ccc(-c2cc3c(C)nc(N)nc3n([C@H]3CC[C@H](OCCO)CC3)c2=O)cn1 | 5
Cc1ccc(-c2ccc3c(ccc4sc5c(c43)NC[C@@H](C)N=C5N(C)C)n2)cn1 | 0
Nc1n[nH]c2nnc(-c3ccccc3)c(-c3ccccc3)c12 [GW554060] | 0
CCC(=O)c1c(-c2ccccc2)c2cc(Cl)ccc2c(=O)n1Cc1ccc(C(=O)O)cc1 | 2
CCS(=O)(=O)c1ccc(OC)c(Nc2ncc(-c3ccc(F)cc3)o2)c1.Cl [GW591947] | 0
CCS(=O)c1ccc(-c2coc3ccc(-c4nnc(C)o4)cc23)cc1 (stereo not shown) | 0
O=C(NCc1cccs1)c1cc(C(=O)c2c(Cl)cccc2Cl)c[nH]1 [GW823670] | 13
COc1cccc(C2=C(N(C)c3ccccc3)C(=O)NC2=O)c1 [SB-334865] | 4
OCCCNc1nccc(-c2c(-c3cccc(C(F)(F)F)c3)nn3cc(C(F)(F)F)ccc23)n1 [GW630813] | 0

Reference: publication PMC5540273 (PLoS ONE, 2017)
